As a reminder, the AC50 is the concentration at which the activity in the assay is half-maximal.

Active and inactive are the calls of the source. How the source made its calls: active means hit-call score of the fitted dose curve at least 0.9, where 1 is the maximum; inactive means score below 0.9.

Sequence of Myc proto-oncogene protein (Homo sapiens) (P01106 whole entry, looked up): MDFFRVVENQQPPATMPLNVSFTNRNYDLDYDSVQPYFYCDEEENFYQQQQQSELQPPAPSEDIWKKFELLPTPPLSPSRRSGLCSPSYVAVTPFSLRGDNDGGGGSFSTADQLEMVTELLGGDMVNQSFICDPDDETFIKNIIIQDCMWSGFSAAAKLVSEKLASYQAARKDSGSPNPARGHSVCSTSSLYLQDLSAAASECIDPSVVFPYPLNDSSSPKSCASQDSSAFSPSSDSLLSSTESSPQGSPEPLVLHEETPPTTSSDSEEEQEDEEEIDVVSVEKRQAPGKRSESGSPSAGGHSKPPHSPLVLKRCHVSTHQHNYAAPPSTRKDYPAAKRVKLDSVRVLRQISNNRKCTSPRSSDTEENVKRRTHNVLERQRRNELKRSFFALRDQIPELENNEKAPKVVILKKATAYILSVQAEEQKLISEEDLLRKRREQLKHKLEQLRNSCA

This assay has as its target Myc proto-oncogene protein (Homo sapiens) (UniProt P01106). The experiment in a line: ATG_Myc_CIS: Attagene CIS-FACTORIAL HepG2 Assay for human Myelocytomatosis (Myc) Proto-Oncogene Transcription Factor (AID 2282990). The settings on record: HepG2, Attagene cis-reporter transcription factor activity; actives raise or lower the signal. Here is the method: ATG_CIS is a cell-based, multiplexed-readout assay that uses HepG2, a human liver cell line, with measurements taken at 24 hours after chemical dosing in a 24-well plate.ATG_Myc_CIS is one of 52 assay component(s) measured or calculated from the ATG_CIS assay. It is designed to make measurements of mRNA induction, a form of inducible reporter, as detected with fluorescence intensity signals by Reverse transcription polymerase chain reaction (RT-PCR) and Capillary electrophoresis technology.Data from the assay component ATG_Myc_CIS was analyzed into 1 assay endpoint. This assay endpoint, ATG_Myc_CIS, was analyzed with bidirectional fitting relative to DMSO as the negative control and baseline of activity. Using a type of inducible reporter, measures of mRNA for gain or loss-of-signal activity can be used to understand the reporter gene at the transcription factor-level as they relate to the gene MYC. Furthermore, this assay endpoint can be referred to as a primary readout, because this assay has produced multiple assay endpoints where this one serves a reporter gene function. To generalize the intended target to other relatable targets, this assay endpoint is annotated to the dna binding intended target family, where the subfamily is basic helix-loop-helix leucine zipper.
Human liver HepG2 cells are transiently transfected with multiple reporter transcription units (MRTUs) in 6-well plates using FuGene 6 reagent (Roche; 3 ml FuGene/1 mg DNA). The MRTU constructs are regulated by a cis-regulating element (promoter). […] A major difference between the CIS and TRANS system is that in CIS activities of endogenous TFs are measured, whereas the TRANS assay evaluates changes in activities of exogenous, chimeric NR-Gal4 proteins. […] At the end of 24 hour incubation, total RNA was isolated using TriZol reagent (Invitrogen). The isolated RNA is then reverse-transcribed using oligo(dT) primer and Mo-MLV reverse transcriptase (Invitrogen) with DNAse I (Ambion) treatment for 30 min. The one-tenth of the produced cDNA was amplified by PCR using Taq DNA polymerase (Invitrogen) and two reporter sequence-specific primers. The PCR products were fluorescently labeled by primer extension with 6-arboxyfluorescein (6-FAM) 5'-labeled reporter sequence-specific primer (2 min at 95 C, 20 s at 68 C and 10 min at 72 C) and these products were digested with 5U of HpaI (New England Biolabs) for 2h at 37 C. The fragments were purified using Qiaquick PCR columns (Qiagen), analyzed on an ABI 3130xL genetic analyzer (Applied Biosystems) with peak positions identified by using a set of X-rhodamine (ROX)-labeled MapMarker1000 molecular weight standards (BioVentures). The raw capillary electrophoresis data was processed using Attagraph software (Attagene).
Turning to `CCC[Si](OC)(OC)OC`, the outcome was inactive.

Consider `CC(=O)OC1CCCCC1`, for which the call was inactive.

`O=C1CCCCC1C1CCCCC1` (stereo not given): the call was inactive.

On to `C1CNCCN1`, for which the outcome was inactive.

Regarding `CCCCCCCCC(CO)CCCCCC` (stereo not given), the AC50 was 179 µM (active).

For `C=CC(=O)NC(C)(C)C`, the outcome was inactive.

Take `O=C(Cl)c1c(Cl)c(Cl)c(C(=O)Cl)c(Cl)c1Cl`: the call was inactive.

Consider `CCCC=C(C=O)CC`, for which the call was inactive.

`O=C1CCCCCCCCCCCN1`: the outcome was inactive.

For the molecule `CC(=O)CCC1=C(C)CCCC1(C)C`, the outcome was inactive.

As to `CO[Si](C)(C)OC`, the AC50 is 158 µM (active).

Turning to `O=C(O)/C=C/c1ccccc1`, the call was inactive.

For `COCC(=O)O`, the call was inactive.

As to `C=CCOC(=O)c1ccc(C(=O)OCC=C)c(C(=O)OCC=C)c1`, the molecule was classed as inactive.

`C=C(C)C(=O)OCCCCCCCCCCCC`: the call was inactive.

Take `N=C1C=CC(=C(c2ccc(N)cc2)c2ccc(N)cc2)C=C1`: the molecule was classed as inactive.

For the molecule `c1ccc(Nc2cccc3ccccc23)cc1`, the AC50 is 46.7 µM (active).

Turning to `CCCCCOC(=O)CCCCC`, the molecule was classed as inactive.

Consider `CCC1(C)C(=O)N(Cl)C(=O)N1Cl` (stereo not given), for which the result was inactive.

With `Cn1ccnc1`, the call was inactive.

Regarding `CCCCCCOC(=O)CCCCC(=O)OCCCCCC`, the result was inactive.

For the molecule `CC1C(C)(C)C2=C(C(=O)CCC2)C1(C)C` (stereo not given), the result was inactive.

For the molecule `COc1nccnc1CC(C)C`, the molecule was classed as inactive.

Regarding `N#Cc1ccc(C2CCCc3cncn32)cc1` (stereo not given), the outcome was inactive.

Regarding `C=CCCCCCCCCOC(C)=O`, the call was inactive.

On to `CCC(=O)C1CC(C(C)C)CC=C1C` (stereo not given), for which the molecule was classed as inactive.

On to `C=CC(=O)O[C@H]1C[C@@H]2CC[C@@]1(C)C2(C)C`, for which the AC50 was 167 µM (active).

For `C=CCCCCCCCCO`, the result was inactive.

With `CCCCCCCCCCCCCC(=O)OC(C)C`, the outcome was inactive.

Take `N#CC1(N)CCCCC1`: the call was inactive.

Take `CCCCOC(=O)CCC(C)=O`: the outcome was inactive.

As for `Cc1cc(=O)[nH]c(=O)[nH]1`, the result was inactive.

For `O=C(O)C(F)(F)C(F)(F)C(F)(F)C(F)(F)C(=O)O`, the call was inactive.

In the case of `C=Cc1ccc(OC(C)=O)cc1`, the result was inactive.

For `CCCCCCC=O`, the result was inactive.

With `CCCc1ccc(O)c(OC)c1`, the result was inactive.

On to `CCCCC(CC)COC(=O)/C=C/c1ccc(OC)cc1` (stereo not given), for which the molecule was called inactive.

Regarding `CC(C)[N+](C)(CCOC(=O)C1c2ccccc2Oc2ccccc21)C(C)C`, the call was inactive.

Consider `COc1ccc(-c2coc3cc(O)cc(O)c3c2=O)cc1`, for which the molecule was classed as inactive.

Turning to `CC(=O)OCc1ccccc1`, the call was inactive.

Source of the values: PubChem BioAssay (EPA / NIEHS).
